# CtBP-E1A blk: qHTS Assay for Inhibitors of the CtBP/E1A Interaction. CtBP / adenovirus E1A interaction (AlphaScreen). AlphaScreen GST-E1A/His-CtBP binding, 1536-well; active compounds read low. activity change, % (no concentration beside the values). hit rate 0.49% among 340,000; in the data active means activity change below about -65%; inconclusive means mostly about -30% to -63%; further: on the % scale 0 is the no-effect control and ±100 the full control effect
#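 AlphaScreen with 125 nM GST-E1A and 125 nM His-CtBP (5X stocks) in Tris pH 8.0, 300 mM NaCl, BSA, Tween 20, TCEP. Compounds preincubated 2 h at 37 deg C, then glutathione donor/nickel acceptor beads added for 1 h at 37 deg C in dark.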
# BAZ2B block: qHTS Assay for Inhibitors of BAZ2B; Potency, µM (series often up to 114 µM), without a hit: at the top dose activity change, negative = inhibition, actives largely listed as inhibitors; hit rate 4.4% among 360,000; AID 504333, 2011; AlphaScreen BAZ2B-H3K14Ac peptide displacement; Bromodomain adjacent to zinc finger domain protein 2B (Homo sapiens), Q9UIF8; further: potency means the concentration at half of the fitted maximal effect; on the % scale 0 is the no-effect control and ±100 the full control effect; nearly all actives have a fitted effect of over 60% in size
#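 Inhibition is scored as reduced AlphaScreen emission. The BAZ2B/b-H3(5-23)K14Ac complex (50 nM each) in PBS pH 7.4, 0.01% Tween-20 meets compound (up to 110 uM) for 30 min at RT before bead addition.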
# Six1-Eya2 blk: qHTS Assay for Inhibitors of the Six1/Eya2 Interaction; Homeobox protein SIX1 (Homo sapiens) + Protein phosphatase EYA2 (Homo sapiens), …; AlphaScreen GST-Six1/His-Eya2 binding, biochemical; active compounds read low; AID 651725, 2012; activity change, % (test concentration not listed); hit rate 0.56% among 360,000; in the data active means activity change below about -65%; inconclusive means mostly about -30% to -63%; further: on the % scale 0 is the no-effect control and ±100 the full control effect
#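 GST-Six1 + His-Eya2 (5X stock: 250/500 nM); Tris pH 8.0, 300 mM NaCl, 0.05% BSA, 0.02% Tween 20; GSH donor/Ni acceptor beads; 1 h 37 °C dark; AlphaScreen readout.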
# HP1b binding inh: HTS for Inhibitors of HP1-beta Chromodomain Interactions with Methylated Histone Tails; AlphaScreen HP1-beta / biotin-H3K9me3 peptide binding; Chromobox protein homolog 1 (Homo sapiens), P83916; hit rate 0.56% among 390,000; Potency, µM (highest dose often 114 µM), for the others: at the top dose activity change, negative = inhibition, actives largely listed as inhibitors; further: potency means the concentration at half of the fitted maximal effect; nearly all actives have a fitted effect of over 70% in size
# Target sequence (P83916 whole entry, looked up): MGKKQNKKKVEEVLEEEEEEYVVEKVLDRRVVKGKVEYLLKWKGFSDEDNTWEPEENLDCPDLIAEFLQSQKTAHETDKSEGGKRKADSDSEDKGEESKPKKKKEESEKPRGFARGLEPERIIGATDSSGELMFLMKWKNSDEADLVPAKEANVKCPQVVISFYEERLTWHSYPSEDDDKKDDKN
#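 AlphaScreen: HP1-beta (50 nM) preformed 30 min with biotin-H3(1-18)K9me3 peptide (50 nM) in PBS pH 7.4, 0.01% Tween-20. Compound added for 30 min at RT, then streptavidin donor/nickel chelate acceptor beads (10 ug/mL) for 30 min.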
# G9a block: qHTS Assay for Inhibitors of Histone Lysine Methyltransferase G9a. G9a H3K9 monomethylation, AlphaScreen, 2 h. Potency, µM (doses to about 102 µM), without a hit: top-dose activity, negative = inhibition, usual class: inhibitors. hit rate 8.8% among 350,000. AID 504332, 2011; further: potency means the concentration at half of the fitted maximal effect; on the % scale 0 is the no-effect control and ±100 the full control effect; nearly all actives have a fitted effect of over 75% in size
# Target sequence (Q96KQ7 913-1193 limits assumed): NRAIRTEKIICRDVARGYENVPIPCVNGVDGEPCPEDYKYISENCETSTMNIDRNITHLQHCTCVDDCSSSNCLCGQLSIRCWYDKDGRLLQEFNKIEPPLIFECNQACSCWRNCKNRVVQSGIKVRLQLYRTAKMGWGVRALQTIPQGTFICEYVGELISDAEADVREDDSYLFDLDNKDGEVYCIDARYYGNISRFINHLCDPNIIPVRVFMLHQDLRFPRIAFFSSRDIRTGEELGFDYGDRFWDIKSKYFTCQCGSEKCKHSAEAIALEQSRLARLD
#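 Quantitative HTS format: methyltransferase activity on a biotin-tagged H3K9 peptide is measured by AlphaScreen, using a rabbit anti-monomethyl-H3K9 antibody with streptavidin donor and anti-IgG acceptor beads. Final levels are 20 nM enzyme, 500 nM peptide, 20 uM SAM; 2 h RT.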
# JMJD2A Tudor: qHTS Assay for Inhibitors of JMJD2A-Tudor Domain | Lysine-specific demethylase 4A (Homo sapiens), O75164 | AlphaScreen JMJD2A-Tudor / H3K4me3 peptide binding | Potency, µM (titrated, usually from 114 µM), without a hit: at the highest dose activity change, negative = inhibition, hits mostly inhibitors | hit rate 4.4% among 390,000 | AID 504339, 2011; further: potency means the concentration at half of the fitted maximal effect; on the % scale 0 is the no-effect control and ±100 the full control effect; nearly all actives have a fitted effect of over 50% in size
# Starred values were filed as active, the others as inactive; ? = inconclusive; nt = not tested or not shown; [ ] = remark or other dose. Compounds with a hit are over-represented: about 10% of the library has one in this group of screens. Unless noted, the call rests on the fitted dose curve; in most records, active means well fitted inhibition curve with a large enough effect; inconclusive means small, poorly fitted or top-dose-only effect; inactive means no such curve, though single readings can be large or run the other way.
SMILES,CtBP-E1A blk,BAZ2B block,Six1-Eya2 blk,HP1b binding inh,G9a block,JMJD2A Tudor
Clc1ccc(C(CCN2CCCC2)Cc2ccccc2)cc1 (centres undefined),0,50µM*,2,?,10µM*,4µM*
COc1ccccc1C1=Nn2c(COc3ccccc3)nnc2SC1,nt,?,nt,nt,3.2µM*,nt
Cc1ccc(Nc2nc3ccccc3s2)cc1,9,-2%,6,16%,7%[59 µM],-12%
COc1cccc2cc(C(=O)Nc3ccc(F)cc3)c(=Nc3ccc(C(=O)O)cc3)oc12,-2,-2%,0,18%,35µM*,-31%
O=C(O)c1cc(NN=C2CCN(Cc3ccccc3)CC2)ccc1Cl,-1,15%,4,23%,nt,-23%
O=C(c1ccco1)N(Cc1cccc(F)c1)C1CCS(=O)(=O)C1 (centres undefined),3,56µM*,1,23%,-9%,-13%
O=C(CSc1ccc(-c2ccco2)nn1)NCc1ccc(F)cc1,9,1%,-18,13%,45µM*,-9%
O=C(O)c1ccc2c(c1)C(=O)N([C@H](Cc1ccc(F)cc1)C(=O)O)C2=O,nt,-2%,nt,nt,-4%[12.7 µM],-18%
CNC(=O)CN(C1CCCCC1)S(=O)(=O)c1ccc(OC)c(Cl)c1,9,4%,8,9%,50µM*,-6%
COc1ccc(CNc2cc(C)ccc2C)c(OC)c1OC,-9,-39%,-17,6%,?,-28%
O=C(N/N=C\c1ccc([N+](=O)[O-])o1)c1cncc(Br)c1,?,-1%,?,14%,0%,11%
O=C(C1CCC(CNS(=O)(=O)c2cccc3nsnc23)CC1)N1CCN(c2ccccn2)CC1 (centres undefined),-11,-6%,-7,33%,-28%,3%
CCOC(=O)c1c(NC(=S)Nc2ccc(OCC)cc2)sc2c1CCN(C)C2,-15,?,-11,-10%,50µM*,-17%
C=CCn1c(-c2ccoc2)n[nH]c1=S,-10,?,2,?,26%[0.501 µM],5µM*
CC1CCc2nc3ccc(S(=O)(=O)N4CCC(C(=O)NC5CCCC5)CC4)cc3c(C(=O)O)c2C1 (centres undefined),-1,-32%,-19,26%,45µM*,-23%
Cc1ccc(NC(=O)Cc2c[nH]c3ccccc23)cc1S(=O)(=O)N1CCCCCC1,10,-39%,-11,28%,25µM*,-19%
S=c1[nH]nc(CSc2nc3ccccc3s2)o1,0,?,-3,3%,1.6µM*,45µM*
CCOC(=O)c1c(NC(=O)CSc2nc(-c3ccc(OC)cc3)cc(C(F)(F)F)n2)sc(C)c1C,nt,-9%,nt,-19%,4.5µM*,-20%
Cc1ccc([C@H]2C(C(=O)O)=CCN2S(=O)(=O)c2ccc(C)cc2)cc1,0,nt,9,nt,nt,nt
O=C1NC[C@H](CCCCN2C[C@H](Cc3ccccc3)N(CCc3ccc(O)cc3)C(=O)C2=O)N(CCc2ccccc2)C1=O,1,nt,1,nt,nt,nt
O=C(Nc1ccc(N2CCN(Cc3ccccc3)CC2)cc1)c1ccco1,-13,-32%,-13,-15%,79µM*,?
CC(C)C(=O)Nc1cccc(N2CCN(CCCN3C(=O)C4CCCCN4C3=O)CC2)c1 (centres undefined),-7,nt,10,18%,nt,79µM*
Nc1ccc(C(=O)C(=O)c2ccc(N)cc2)cc1,nt,-4%,-2,17%,2%,-4%
O=C1C(NS(=O)(=O)c2cccs2)=C(N2CCN(c3ccccc3)CC2)C(=O)c2ccccc21,-22,5.6µM*,-22,?,3.2µM*,28µM*
C#CCOCCOCCOCCNc1nc(N2CCN(C(=O)[C@H](C(C)C)n3cc(CCO)nn3)CC2)nc(N2CCN(C(=O)[C@H]([C@@H](C)CC)n3cc(CCC(=O)O)nn3)CC2)n1,5,nt,6,13%,nt,-23%
SMILES,CtBP-E1A blk,BAZ2B block,Six1-Eya2 blk,HP1b binding inh,G9a block,JMJD2A Tudor
NC(=O)c1ccc(CSc2nc3ccccc3s2)cc1,-15,-13%,-7,24%,5%,-17%
Cc1ccc(C(C)C)c(OCC(=O)Nc2ccc(N3CCOCC3)cc2N2CCOCC2)c1,7,0%,-8,18%,25µM*,-16%
Clc1ccc(N2CCN(Cc3ccc(Br)o3)CC2)cc1,-1,50µM*,-2,?,13µM*,20µM*
CCOC(=O)c1[nH]c(=S)n(Cc2ccccc2)c1C(=O)OCC,-12,nt,4,?,nt,3.2µM*
NC(N)=Nc1nc2ccccc2o1,3,3%,-11,20%[57 µM],?,13µM*
COc1cc(C(=O)Nc2ccc(C(=O)c3cccs3)cc2)cc(OC)c1OC,nt,-37%,-3,14%,-10%,-11%
Cc1cc(C)cc(OCC(=O)Nc2ccc(N3CCCC3)cc2)c1,-29,-30%,?,-36%,-11%[59 µM],?
Cc1ccc(Nc2nnc(SCC(=O)Nc3cccc(S(=O)(=O)NC4=NCCCCC4)c3)s2)cc1,-3,?,-7,0%,-2%[2.33 µM],-36%
CC(=O)c1ccc(OCC(O)CN2CCN(CCO)CC2)cc1 (centres undefined),0,4%,17,89%,-18%[59 µM],-23%
CC(C)Nc1nc(Cl)nc(N(C#N)CN2C(=O)c3ccccc3C2=O)n1,0,-8%,-15,-8%,28µM*,?
Cn1c2ccc(CC(=O)O)cc2c2cc(CC(=O)O)ccc21,13,?,-1,27%,50µM*,-12%
CC1(c2nc3ccccc3[nH]2)c2ccccc2C(=O)N1Cc1ccccn1 (centres undefined),1,nt,-1,nt,nt,nt
Nc1nc2c(ncn2[C@@H]2O[C@H](CNCc3ccccc3)[C@@H](O)[C@H]2O)c(=O)[nH]1,38,nt,29,nt,nt,nt
COc1ccccc1NC(=O)c1ccc(NC(=O)CSc2nncn2C)cc1,-1,0%,0,45%,11µM*,-11%
O=C(COC(=O)c1cc(S(=O)(=O)N2CCOCC2)ccc1F)NCc1ccco1,7,-22%,2,22%,20%,-8%
COCC1CCN(Cc2cn(-c3ccccc3F)nc2-c2cc(C)sc2C)CC1,-2,?,17,6%[57 µM],17%[12.7 µM],-16%
CC(/C=C/c1ccco1)=N/NC(=O)Cc1cccs1,0,-32%,-6,6%,-2%[59 µM],-28%
O=C1c2ccccc2C(=O)N1CCc1ccccc1,1,nt,1,?,nt,56µM*
CCN1CCN(Cc2c(O)ccc3oc(C)c(C(=O)Nc4ccc(OC)c(Cl)c4)c23)CC1,nt,-20%,nt,16%,-22%[59 µM],-18%

# From PubChem
